Hits are enriched below; roughly 3.5% of the tested compounds scored in any of these assays.
Bead autofluor = flagged as autofluorescent in microsphere protease counterscreen. fluorescence intensity (test concentration not listed). compound autofluorescence counterscreen, microsphere flow cytometry; hits give high values. 360,000 compounds, 3.1% hits; in the data active means fluorescence intensity above about 16000; inconclusive means no clear call, values can overlap the other calls
BoNT-A LC inh2 = blocks Botulinum neurotoxin A light chain protease | multiplex microsphere protease substrate cleavage, flow cytometry | inhibition, % at 10 µM | 360,000 compounds, 0.17% hits | AID 588499
Anthrax LF inh2 = inhibitors of Bacillus anthracis lethal factor protease; P15917; multiplex microsphere protease cleavage assay, LF; inhibition, % at 10 µM; 360,000 compounds, 0.12% hits
Target sequence (P15917 whole entry, looked up): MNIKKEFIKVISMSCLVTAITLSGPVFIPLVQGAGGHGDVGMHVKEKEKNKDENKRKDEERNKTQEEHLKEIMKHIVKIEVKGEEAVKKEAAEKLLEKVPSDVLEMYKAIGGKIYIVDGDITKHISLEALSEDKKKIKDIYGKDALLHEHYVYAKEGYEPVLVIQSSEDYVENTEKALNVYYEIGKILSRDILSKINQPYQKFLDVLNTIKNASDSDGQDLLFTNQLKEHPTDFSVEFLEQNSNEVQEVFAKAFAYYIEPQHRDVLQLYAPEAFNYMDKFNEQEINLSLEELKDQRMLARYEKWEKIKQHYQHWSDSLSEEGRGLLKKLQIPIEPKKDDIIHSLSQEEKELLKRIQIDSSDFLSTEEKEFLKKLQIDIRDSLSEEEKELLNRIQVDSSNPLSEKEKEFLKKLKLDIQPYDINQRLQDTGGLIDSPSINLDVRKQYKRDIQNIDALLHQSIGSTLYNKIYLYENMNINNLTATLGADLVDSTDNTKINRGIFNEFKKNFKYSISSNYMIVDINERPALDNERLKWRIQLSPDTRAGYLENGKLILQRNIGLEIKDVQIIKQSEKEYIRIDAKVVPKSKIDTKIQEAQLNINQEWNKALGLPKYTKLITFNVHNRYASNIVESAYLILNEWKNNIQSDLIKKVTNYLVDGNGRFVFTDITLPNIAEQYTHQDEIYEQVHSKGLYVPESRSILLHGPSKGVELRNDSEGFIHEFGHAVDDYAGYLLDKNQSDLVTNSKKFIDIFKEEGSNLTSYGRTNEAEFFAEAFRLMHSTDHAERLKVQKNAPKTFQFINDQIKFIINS
BoNT F protease = BoNT F light chain protease inhibition. Multiplex microsphere protease cleavage assay, flow cytometry. inhibition, % at 10 µM. 360,000 compounds, 0.22% hits. AID 588497; in the data active means inhibition above about 35%, passing the limit was not always enough; inconclusive means no clear call, values can overlap the other calls
Each line names hits and unclear results; the compound was inactive in the other large screens. Unless noted, no stated cut-off is given here; in the data, active means inhibition above about 30%; inconclusive means no clear call, values can overlap the other calls; inactive means below that.

O=C(OCCO)c1c(C2=CCCCC2)oc2c1C(OCCO)CCC2 (centres undefined)	none
CC1=NNC(=O)C1CCC(=O)N/N=C\c1ccccc1[N+](=O)[O-] (centres undefined)	Bead autofluor 22394, BoNT-A LC inh2 inconclusive
COC(=O)c1cccnc1N1CCN(c2ccccc2F)CC1	Bead autofluor 23700, BoNT-A LC inh2 inconclusive
O=C(Nc1c(-c2ccccc2)nc2ccccn12)c1ccco1	Bead autofluor 22214, BoNT-A LC inh2 inconclusive
CCN1C(=O)C(=Cc2cc(C)n(C3CC3)c2C)C(=O)N(CC)C1=S	BoNT-A LC inh2 41.0
N#CC1=C(N)Oc2cc(O)ccc2C1c1ccccc1 (centres undefined)	Bead autofluor 21140
COc1ccc(NC(=O)CCC(=O)OCc2ccc(C(=O)Oc3ccc(Cl)cc3)cc2)cc1	Bead autofluor 19988
CC(C)(C)NC(=O)CN(Cc1cccs1)C(=O)C1COc2ccccc2O1 (centres undefined)	Bead autofluor 23568
CCCCCCN1C=CC(=C/C=C(\C#N)C(=O)OCC)C=C1	Bead autofluor 24837
Cc1nn(-c2ccccc2)c(C)c1C(=O)OCC(=O)NC12CC3CC(CC(C3)C1)C2	Bead autofluor 22484
CN1CCN(NC(=O)CN2C(=O)/C(=C/c3ccccc3Cl)SC2=S)CC1	Bead autofluor 16697
NC(=O)c1ccsc1NC(=O)CSc1n[nH]c(N)n1	none
CCOC(=O)N1CCN(CCC(=O)Nc2cc(C)ccc2C)CC1	none
CC1C(c2ccccc2)C(C#N)(C#N)C2(C#N)C(=O)NC1(N)C2C (centres undefined)	Bead autofluor 37669
COC(=O)c1sccc1-c1ccc(/C=N/OC(=O)c2ccccc2)o1	Bead autofluor 20465
O=C1C(=O)N(Cc2ccco2)C(c2cccs2)/C1=C(\O)c1cccc([N+](=O)[O-])c1 (centres undefined)	none
COc1cc(C(=O)NCC(=O)OCc2ccccc2Cl)cc(OC)c1OC	none
CNC(=O)c1sc(-c2cccnc2)nc1C	Bead autofluor inconclusive
Cc1ccc(NC(=S)N/N=C/c2ccc([N+](=O)[O-])s2)cc1	BoNT-A LC inh2 47
COC(=O)[C@]12CCCCC=C1N(Cc1ccccc1)C(=O)[C@H](CC(=O)N1CCSCC1)C2	none
COc1cccc2cc(-c3nnc(SCC(=O)NCc4ccccc4)n3C)oc12	Bead autofluor 22828, BoNT-A LC inh2 inconclusive
Cc1nn(CCC(=O)NNC(=S)Nc2ccc(F)cc2)c(C)c1[N+](=O)[O-]	Bead autofluor 22117
COc1cccc(NC(=O)CN(C)C(C)C(=O)NC(=O)NC2CCCCC2)c1 (centres undefined)	none
O=C(c1cc(-c2cccs2)nc2ccccc12)N1CCN(S(=O)(=O)c2cccc(F)c2)CC1	none
CCN(CC)c1nc(C=Cc2ccc(N(C)C)cc2)c2nccnc2n1	none
O=C(NCCN1CCN(Cc2ccccc2)CC1)c1ccc(CS(=O)(=O)c2c(Cl)cccc2Cl)o1	none
COC(=O)CSc1nc(C)cc(C)n1	none
COC(=O)[C@]12CCCCC=C1N(Cc1cccc3ccccc13)C(=O)[C@H](CC(=O)N1CCCCC1)C2	none
CN(C)c1ccc(CC(=O)N2CCCC(c3cc(C(=O)Nc4ccc(F)c(Cl)c4)no3)C2)cc1 (centres undefined)	none
CCc1ccc(CCC(=O)Nc2nccs2)o1	Bead autofluor 21884
COC(=O)c1ccc2c(=O)n(Cc3ccco3)c(SCC(=O)Nc3ccc(C)c(Cl)c3)nc2c1	Bead autofluor 23373
COc1cc(C(O)c2nc(-c3ccccc3OC)cs2)ccc1F (centres undefined)	none
O=C(Cc1ccccc1)Nc1cccc(N2CCCC2)c1	Bead autofluor 22002, BoNT-A LC inh2 inconclusive
CCN(CC)c1ccc(NC(=O)COC(=O)c2cccs2)cc1	Bead autofluor 22712
CCCNC(=O)c1cc(C2CCCCN2C(=O)c2ccc(C(C)C)cc2)on1 (centres undefined)	none
COc1cccc(NC(=S)NC(Cc2ccccc2)c2ccccc2)c1 (centres undefined)	none
CCOC(=O)CSc1nc(-c2ccccc2)nc2ccccc12	Bead autofluor 21864
Cc1ccc(S(=O)(=O)O)c(C)c1N1CCCC1=O	Bead autofluor 20761
O/N=C1/C(=C\c2ccccc2)N2CCC1CC2	Bead autofluor 19798
O=C(NCCCN1CCCC1=O)c1nnc(Cc2c(F)cccc2Cl)o1	Bead autofluor 22538, BoNT-A LC inh2 inconclusive
Cc1cc(=O)oc(C)c1C(=O)NCCC(C)C	Bead autofluor 22899
COc1ccc(O)c(/C=C2/SC(=S)N(Cc3ccccc3)C2=O)c1	BoNT F protease inconclusive
Cc1oc(C(=O)Nc2ccc(C(=O)O)cc2)cc1COc1ccccc1	Bead autofluor 16440
COC(=O)c1ccc2nc(-c3ccccc3)c(Cc3ccccc3OC)n2c1	none
CCOc1cc(C2C3=C(CCCC3=O)Nc3nc(C(=O)OC)nn32)ccc1OC (centres undefined)	Bead autofluor 22585
O=C(CS(=O)c1cccc(C(F)(F)F)c1)Nc1ccccc1Cl (centres undefined)	Bead autofluor 22990
COc1cccc(S(=O)(=O)N(C)C[C@H]2OCc3cnnn3CCCC(=O)N([C@@H](C)CO)C[C@@H]2C)c1	none
O=S(=O)(c1ccccc1C(F)(F)F)N1CCN(S(=O)(=O)c2ccccc2C(F)(F)F)CC1	Bead autofluor 22001
O=C1Nc2ccccc2/C1=C/c1cnc[nH]1	Bead autofluor 19606
O=C1c2cccc3c([N+](=O)[O-])ccc(c23)C(=O)N1c1ccccn1	none
CCCCN(C)CCNC(=O)c1c[nH]c2ccc(S(=O)(=O)N(CC)CC)cc2c1=O	Bead autofluor 20963
COc1ccc(C)cc1NC(=O)C1CC(=O)OC12CCCCC2 (centres undefined)	Bead autofluor 22901
N#Cc1ccc(CSc2nnc(COc3ccccc3)n2-c2ccccc2)cc1	Bead autofluor 24330
O=C(Nc1cccc(O)c1)c1cnn2cccnc12	Bead autofluor 19751
O=C(c1ccco1)N1CCN(c2ncnc3c2nnn3Cc2ccccc2Cl)CC1	none
CC1=CC(C)(C)N(C(=O)CSc2nnc(C)s2)c2ccc(C)cc21	none
COc1cccc(CNC(=O)C2CSC3(C)CCC(=O)N23)c1 (centres undefined)	Bead autofluor 17016
O=C1c2cccc3c([N+](=O)[O-])ccc(c23)C(=O)N1c1ccc(Cl)cn1	Bead autofluor 20167
Cn1c(CSCc2ccc(Cl)c(Cl)c2)nnc1SCC(=O)Nc1nccs1	BoNT F protease inconclusive
Cc1cc(C(=O)Nc2sc3c(c2C#N)CCCC3)no1	none
Cc1cccc(C)c1-n1nnnc1C1(C)CCC(=O)N1CCCN1CCOCC1 (centres undefined)	none
COCCOC(=O)c1c(C)n(C)c2ccc(OC(=O)c3ccccc3OC)cc12	none

Source: PubChem BioAssay
